Screening results from PubChem.
KKLEB cytotox = CF airway cell cytotoxicity counter-screen | KKLEB CF airway cells viability, ATPlite luminescence, overnight; active compounds read low; cells stimulated with P. aeruginosa culture filtrate | activity change (cytotoxicity), % at 5 µM | actives 0.36% (n = 360,000);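 active = corrected activity change at or below -50% at 5 µM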
CF NFkB block = inhibitors of cystic fibrosis induced NF-kB | KKLEB NF-kB-GFP reporter, PAF-induced, GFP fluorescence overnight | inhibition, % at 5 µM | actives 0.86% (n = 360,000);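 active = at least 50% inhibition at 5 µM, scaled per plate between neutral and stimulator controls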;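 note: PAF is a Pseudomonas aeruginosa culture filtrate used as stimulus; plate controls were PAF-stimulated DMSO wells for no effect and unstimulated DMSO wells for full effect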
EWS-Fli block = blocks EWS/Fli oncoprotein-driven transcription. inhibition, % at 12.6 µM. actives 0.67% (n = 350,000). A673 NR0B1-luciferase reporter, viability-normalised;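 active = mean inhibition of at least 50% after viability correction, with every replicate also passing that limit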;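 note: firefly luciferase signal divided by Alamar Blue viability fluorescence both relative to DMSO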
LGR2 antag = inhibitors of bursicon-induced Drosophila LGR2 receptor cAMP signaling; HEK293 LGR2, CRE-luciferase, bursicon-stimulated, 4 h; inhibition, % at 9.99 µM; actives 0.35% (n = 380,000);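 active = drop in luminescence signal, shown as inhibition above about 50% in the replicate tests, limit read from the data, passing the limit was not always enough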;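 note: agonist challenge used bursicon conditioned medium at about half maximal strength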
PAX8 reporter = inhibitors of PAX8 transcriptional activity in RMG-I cells | RMG-I TPO-luciferase reporter, SteadyGlo, 24 h | inhibition, % at 12.6 µM | actives 1.2% (n = 360,000) | AID 652154;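 active = mean replicate inhibition at least 60% with every replicate also reaching 60%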;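 note: luciferase light reporting Pax8 driven TPO promoter activity; plate controls were median of neutral control wells for no effect and mitoxantrone controls for full effect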
Shn3 3UTR inh = reduces Shn3 3'UTR luciferase signal in osteoblasts. Clone20 osteoblast Shn3 3'UTR firefly luciferase, 24 h. inhibition, % at 12.5 µM. actives 0.52% (n = 360,000);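 active = mean inhibition of at least 75% with every replicate also reaching 75%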;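 note: 0% = median of neutral control wells and 100% = pilot-screen positive control compound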
CF NFkB conf = CF NF-kB inhibition confirmation, single concentration | AID 602472 | shares compounds with CF NFkB block | inhibition, % at 5 µM | KKLEB CF airway cells, PAF-induced NF-kB-GFP fluorescence, overnight | actives 64% (n = 1,300); in the data active = inhibition above about 40%;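 note: stimulus PAF is a Pseudomonas aeruginosa filtrate and not platelet activating factor; plate controls were DMSO wells with stimulus for no effect and unstimulated DMSO wells for full effect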
* marks the source's active call; other numbers are inactive results; u = inconclusive; x = not tested or not shown. This is a sample that favours compounds with a hit; in the whole collection about 2% have one here.

SMILES | KKLEB cytotox | CF NFkB block | EWS-Fli block | LGR2 antag | PAX8 reporter | Shn3 3UTR inh | CF NFkB conf
COc1ccc(S(=O)(=O)N(C(C)=O)c2ccc(OC(C)=O)c3ccccc23)cc1[N+](=O)[O-] | -17 | 79* | 2 | 6 | 21 | 10 | 102*
COc1ccc(C#Cc2ccc([C@H]3[C@H](CO)N4CCCCN(C(=O)Nc5cccc(F)c5)C[C@@H]34)cc2)cc1 | x | x | 27 | x | u | x | x
CC1C(c2ccccc2)OCCN1C(=S)Nc1ccc(S(=O)(=O)N2CCCCC2)cc1 (centres undefined) | -1 | 58* | -15 | 14 | -5 | -6 | 60*
O=C1CN(C(=O)Cn2ncc(Cl)c(Cl)c2=O)c2ccccc2N1 | -47 | 94* | 21 | 105* | 95* | 19 | 56*
COc1ccc(S(=O)(=O)N(C)C[C@H]2OCCCC[C@H](C)Oc3ccc(NS(=O)(=O)c4cn(C)cn4)cc3C(=O)N([C@H](C)CO)C[C@@H]2C)cc1 | x | x | x | -11 | -2 | x | x
O=Nc1ccc(NO)c2ccccc12 | -19 | 85* | -19 | -18 | 6 | 41 | 54*
O=C(/C=C/c1cccc([N+](=O)[O-])c1)n1cnc2ccccc21 | -3 | 82* | 65* | 24 | 19 | 92* | 67*
O=C(c1ccccc1)N1CC2(C1)[C@@H](c1ccccc1)[C@@H](CO)N2CC1CC1 | x | x | 3 | 5 | 0 | x | x
Cc1ccc(-c2ccc([C@@H]3[C@H](CO)N4C(=O)CN(C(=O)Nc5ccc(F)cc5)C[C@@H]34)cc2)cc1 | x | x | 8 | -2 | x | x | x
O=C(NCCc1ccc(F)cc1)c1coc(=O)c(Br)c1 | 18 | 81* | 39 | -8 | 2 | -11 | 83*
CC(=O)C1(O)CCC2C3CC(C)C4=CC(=O)CCC4(C)C3CCC21C (centres undefined) | 16 | 48 | 8 | 12 | 15 | 0 | x
CCOc1ccccc1N1CCN(C(=O)c2cc(-c3cc(OC)ccc3OC)nc3ccccc23)CC1 | -6 | 65* | 12 | 25 | 16 | 6 | 63*
COC(=O)c1ccccc1NC(=O)CC(=O)Nc1ccccc1C(=O)OC | 7 | -27 | 3 | 0 | 3 | 0 | x
O=C(CN1C(=O)S/C(=C\c2ccc(-c3cc(C(=O)O)ccc3Cl)o2)C1=O)Nc1ccc2c(c1)OCO2 | 4 | 7 | 1 | 5 | 10 | 3 | x
CN1C(=O)c2cc(NC(=O)c3ccc(F)c(F)c3)ccc2OC[C@@H]2O[C@H](CC(=O)N3CCCCC3)CC[C@@H]21 | x | x | 6 | 20 | -7 | x | x
COc1ccc2[nH]c(=O)cc(C(=O)O)c2c1 | 3 | 5 | 11 | 34 | 9 | 0 | x
COc1ccc(S(=O)(=O)Nc2ccc3c(c2)CC(=O)N([C@@H](C)CO)C[C@H](C)[C@@H](CN(C)S(=O)(=O)c2cccs2)O3)cc1 | x | x | 5 | -2 | -12 | x | x
COc1ccc2c(c1)c(C(C)=O)c(C)n2-c1ccc(C(C)=O)cc1 | -3 | 64* | -12 | 5 | -128 | 22 | 74*
CCCOc1ccc(-c2cn3ccccc3n2)cc1 | -38 | 5 | 47 | 75* | 9 | -25 | x
CN(C)CCCn1c(SCC(=O)N2c3ccccc3Sc3ccccc32)nc2ccccc2c1=O | -31 | 41 | 54* | -10 | 5 | -7 | x
C[C@@H]1CCCCO[C@@H](CN(C)Cc2ccc(Cl)c(Cl)c2)[C@H](C)CN([C@H](C)CO)C(=O)c2cc(NS(=O)(=O)c3cccs3)ccc2O1 | x | x | 7 | 2 | u | x | x
Nc1ncnc(NCc2ccc(F)cc2)c1[N+](=O)[O-] | -24 | 64* | -2 | 3 | -19 | 5 | 64*
Cc1ccc(S(=O)(=O)Nc2ccc3c(c2)C(=O)N([C@H](C)CO)C[C@H](C)[C@H](CN(C)Cc2ccc(C(=O)O)cc2)OCCCC[C@@H](C)O3)cc1 | x | x | -33 | -2 | -15 | x | x
CCc1ccc(C2=NNC(=Nc3cccc(S(=O)(=O)N(C)C)c3)SC2)cc1 | -7 | -8 | 36 | x | 104* | 76 | x
C[C@H](CO)N1C[C@H](C)[C@H](CN(C)Cc2ccc(Cl)c(Cl)c2)Oc2ccc(NC(=O)Nc3ccc(F)cc3)cc2CC1=O | x | x | -2 | 9 | 6 | x | x
C[C@@H]1CCCCO[C@H](CN(C)C(=O)Cc2ccccc2)[C@H](C)CN([C@@H](C)CO)C(=O)c2cc(NC(=O)CCC(F)(F)F)ccc2O1 | x | x | 7 | 6 | -7 | x | x
CCCCN(C(=O)c1ccc(N2CCCC2=O)cc1)c1c(N)n(Cc2ccccc2)c(=O)[nH]c1=O | 8 | 58* | 6 | 4 | 5 | -11 | 36
